# Measurements published in PubChem BioAssay (Tox21).
# Results filed as inconclusive are left out. A call without a number means that no potency is given here. Active and inactive are the calls of the source. Unless noted, the call rests on the fitted dose curve; in most records, active means well fitted curve in the direction sought with a large enough effect in the repeat runs; inconclusive means weak or mixed curves; inactive means no such curve, though single readings can be large; an effect the other way counts as inactive or inconclusive.
# How the values were obtained:
# [1] = qHTS assay for small molecules that induce genotoxicity in human embryonic kidney cells expressing luciferase-tagged ATAD5 (AID 651632); further: nearly all actives have a fitted effect of over 15% in size
# Outline: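 Reporter cells (HEK293T) express luciferase-tagged ATAD5, a protein that accumulates after DNA damage. Treat 16 hr at 37C/5% CO2, add Amplite, wait 30 min at RT, and read luminescence.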
# [2] = qHTS assay for small molecules that induce genotoxicity in human embryonic kidney cells expressing luciferase-tagged ATAD5 - cell viability (AID 651634; calls by dose curve; further: nearly all actives have a fitted effect of over 25% in size; further: potency means the concentration at half of the fitted maximal effect)
# Outline: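 Seeding of 2,000 HEK293T ATAD5-luciferase cells per well preceded pin-tool compound transfer. Plates sat 15.5 hr at 37C under 5% CO2, then fluorescence was read after 30 min with CellTiter-Fluor.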
# [3] = qHTS assay for small molecule disruptors of the mitochondrial membrane potential - cell viability (AID 720634; calls by dose curve; further: nearly all actives have a fitted effect of over 20% in size; further: potency means the concentration at half of the fitted maximal effect)
# Outline: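 Measuring cytotoxicity alongside mitochondrial potential, the screen quantified ATP by luminescence in HepG2 cells after 1 hr compound incubation and a 30 min room-temperature CellTiter-Glo step.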
# [4] = qHTS assay to test for compound auto fluorescence at 535 nm (green) in HepG2 cells (AID 720675)
# [5] = qHTS assay to test for compound auto fluorescence at 590 nm (red) in HEK293 cells (AID 720679)
# Outline: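 Intensity at 540nm excitation and 590nm emission is reported as Rose Bengal sodium-equivalent autofluorescence. Measurements followed overnight exposure (37C, 5% CO2) of HEK293 cells, 2,000 per well, to 23 nL compound.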
# [6] = qHTS assay to test for compound auto fluorescence at 535 nm (green) in HEK293 cells (AID 720680)
# [7] = qHTS assay to test for compound auto fluorescence at 590 nm (red) in HepG2 cell free culture (AID 720684)
# Outline: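 Steps: dispense MEM/10% FBS medium, no cells; pin compound or DMSO vehicle; read red channel, Ex/Em 540/590 nm. Output given as Rose Bengal sodium equivalents.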
# [8] = qHTS assay to test for compound auto fluorescence at 460 nm (blue) in HepG2 cell free culture (AID 720685)
# Outline: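 Compound (23 nL) or DMSO pinned into cell-free MEM with 10% FBS; blue fluorescence read at 405/460 nm excitation/emission, expressed as auto-fluorescence equivalency to triamterene.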
# [9] = qHTS assay to test for compound auto fluorescence at 535 nm (green) in HepG2 cell free culture (AID 720686)
# [10] = qHTS assay to identify small molecule antagonists of the glucocorticoid receptor (GR) signaling pathway - cell viability counter screen (AID 720693); further: nearly all actives have a fitted effect of over 55% in size; further: potency means the concentration at half of the fitted maximal effect
# [11] = qHTS assay to identify small molecule antagonists of the androgen receptor (AR) signaling pathway using the MDA cell line - cell viability counter screen (AID 743041; further: nearly all actives have a fitted effect of over 45% in size; further: potency means the concentration at half of the fitted maximal effect)
# Outline: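 Cells were plated at 3,000 per well and left 5 h. Compounds in DMSO were then pinned in, followed by R1881. After 16 h at 37C, CellTiter-Fluor fluorescence gave viability.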
# [12] = qHTS assay to identify small molecule antagonists of the thyroid receptor (TR) signaling pathway - cell viability counter screen (AID 743064); further: nearly all actives have a fitted effect of over 50% in size; further: potency means the concentration at half of the fitted maximal effect
# Outline: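 Same-well viability check: GH3.TRE-Luc cells stimulated with 1 nM T3 alongside test compound for 23.5 h, followed by CellTiter-Fluor fluorescence.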
# [13] = qHTS assay to identify small molecule antagonists of the thyroid receptor (TR) signaling pathway (AID 743065); further: nearly all actives have a fitted effect of over 55% in size; further: potency means the concentration at half of the fitted maximal effect
# Outline: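 Antagonism measured as loss of luciferase signal in GH3 cells stably carrying a TRE-luciferase reporter, co-treated with compound and T3 (1 nM final) for 23.5 h at 37 C. Viability was read in the same well by CellTiter-Fluor.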
# [14] = system: thyroid hormone receptor (rat, GH3 cells); assay: qHTS assay to identify small molecule agonists of the thyroid receptor (TR) signaling pathway (AID 743066; calls by dose curve)
# [15] = qHTS assay to identify small molecule antagonists of the estrogen receptor alpha (ER-alpha) signaling pathway - cell viability counter screen (AID 743074; calls by dose curve;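 further: HEK293 cells carrying ER-alpha-UAS-bla reporter stimulated with 17beta-estradiol; nearly all actives have a fitted effect of over 45% in size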; further: potency means the concentration at half of the fitted maximal effect)
# [16] = qHTS assay to identify small molecule antagonists of the estrogen receptor alpha (ER-alpha) signaling pathway using the BG1 cell line - cell viability counter screen (AID 743081);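 further: compound given together with 17beta-estradiol as the ER stimulus; nearly all actives have a fitted effect of over 45% in size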; further: potency means the concentration at half of the fitted maximal effect
# Aromatase (Homo sapiens) = Aromatase (Homo sapiens) (UniProt P11511); assay: qHTS assay to identify aromatase inhibitors (AID 743083); further: nearly all actives have a fitted effect of over 55% in size; further: potency means the concentration at half of the fitted maximal effect
# [17] = qHTS assay to identify aromatase inhibitors - cell viability counter screen (AID 743084);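 further: cells stimulated with testosterone during compound exposure; nearly all actives have a fitted effect of over 55% in size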; further: potency means the concentration at half of the fitted maximal effect
# [18] = qHTS assay to identify small molecule that activate the aryl hydrocarbon receptor (AhR) signaling pathway - cell viability counter screen (AID 743086); further: nearly all actives have a fitted effect of over 45% in size; further: potency means the concentration at half of the fitted maximal effect
# Outline: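 Cytotoxicity counter screen: CellTiter-Fluor signal (30 min, 37 C) in 4000 HepG2 cells/well carrying the DRE-luciferase reporter, following 24 h compound exposure at 37 C.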
# [19] = qHTS assay to identify small molecule phospholipidosis (PLD) inducers (AID 1259344; active means well fitted curve in the direction sought with a large enough effect; an effect the other way counts as inactive or inconclusive)
# Outline: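 Phospholipidosis is scored by imaging LipidTOX-stained pits in HepG2 cells exposed to compound for 24 h at 37 C; pit counts and integrated intensities per well and per cell serve as outputs.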
# Aromatase (Homo sapiens), sequence (P11511 whole entry, looked up): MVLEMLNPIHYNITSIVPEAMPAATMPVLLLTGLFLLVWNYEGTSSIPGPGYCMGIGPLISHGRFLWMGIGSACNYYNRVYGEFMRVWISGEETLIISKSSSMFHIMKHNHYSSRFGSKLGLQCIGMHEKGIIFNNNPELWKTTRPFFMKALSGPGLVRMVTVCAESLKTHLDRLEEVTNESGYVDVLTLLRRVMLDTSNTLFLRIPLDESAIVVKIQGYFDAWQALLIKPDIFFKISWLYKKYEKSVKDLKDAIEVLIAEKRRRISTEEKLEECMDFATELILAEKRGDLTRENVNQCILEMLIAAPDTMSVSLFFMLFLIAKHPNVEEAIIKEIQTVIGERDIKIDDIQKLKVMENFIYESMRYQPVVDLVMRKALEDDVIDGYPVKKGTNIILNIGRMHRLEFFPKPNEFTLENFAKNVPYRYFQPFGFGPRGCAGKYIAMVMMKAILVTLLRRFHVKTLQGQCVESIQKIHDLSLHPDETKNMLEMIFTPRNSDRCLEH
Compound,Potency [1],Potency [2],Potency [3],Potency [4],outcome [5],Potency [6],outcome [7],Potency [8],Potency [9],Potency [10],Potency [11],Potency [12],Potency [13],Potency [14],Potency [15],Potency [16],Potency (Aromatase (Homo sapiens)),Potency [17],Potency [18],Potency [19]
OC[C@@H](O)[C@H]1O[C@@H]2O[C@@H](C(Cl)(Cl)Cl)O[C@@H]2[C@H]1O,inactive,inactive,inactive,inactive,inactive,inactive,inactive,inactive,inactive,inactive,inactive,inactive,inactive,inactive,inactive,inactive,inactive,inactive,inactive,inactive
CCCCCCCCCC(=O)O[C@H]1CC[C@H]2[C@@H]3CCC4=CC(=O)CC[C@]4(C)[C@H]3CC[C@]12C,inactive,inactive,inactive,inactive,inactive,inactive,inactive,inactive,inactive,inactive,inactive,–,inactive,inactive,inactive,inactive,inactive,inactive,inactive,inactive
CC(N)Cc1ccc(O)cc1 (centres undefined),inactive,inactive,inactive,inactive,inactive,inactive,inactive,inactive,inactive,inactive,inactive,inactive,inactive,inactive,inactive,inactive,inactive,inactive,inactive,inactive
C/C(=C\c1csc(C)n1)[C@@H]1C[C@@H]2O[C@]2(C)CCC[C@H](C)[C@H](O)[C@@H](C)C(=O)C(C)(C)[C@@H](O)CC(=O)O1,inactive,–,inactive,inactive,inactive,inactive,inactive,inactive,inactive,inactive,inactive,0.0038 µM (active),0.0106 µM (active),inactive,–,inactive,inactive,inactive,inactive,inactive
O=C(C[C@@H]1NCCC[C@H]1O)Cn1cnc2cc(Br)c(Cl)cc2c1=O,inactive,inactive,inactive,inactive,inactive,inactive,inactive,inactive,inactive,inactive,inactive,–,–,inactive,inactive,inactive,inactive,inactive,inactive,inactive
CN1CCCC(=C(c2cccs2)c2cccs2)C1,inactive,inactive,inactive,inactive,inactive,inactive,inactive,inactive,inactive,inactive,inactive,inactive,inactive,inactive,inactive,inactive,inactive,inactive,inactive,inactive
COc1ccc2c(c1)C13CCCC[C@@H]1C(C2)N(C)CC3 (some centres undefined),inactive,inactive,inactive,inactive,inactive,inactive,inactive,inactive,inactive,inactive,inactive,inactive,–,inactive,inactive,inactive,inactive,inactive,inactive,inactive
CCCC(C)(COC(N)=O)COC(=O)NC1CC1 (centres undefined),inactive,inactive,inactive,inactive,inactive,inactive,inactive,inactive,inactive,inactive,inactive,inactive,inactive,inactive,inactive,inactive,inactive,inactive,inactive,inactive
O=C(CS(=O)C(c1ccccc1)c1ccccc1)NO (centres undefined),inactive,inactive,inactive,inactive,inactive,inactive,inactive,inactive,inactive,inactive,inactive,inactive,inactive,inactive,inactive,inactive,inactive,inactive,–,inactive
C[C@@H]([C@H](O)c1ccccc1)N(C)C,inactive,inactive,inactive,inactive,inactive,inactive,inactive,inactive,inactive,inactive,inactive,inactive,inactive,inactive,inactive,inactive,inactive,inactive,inactive,inactive
CC(=O)OO,inactive,inactive,inactive,inactive,inactive,inactive,inactive,inactive,inactive,inactive,inactive,inactive,inactive,inactive,inactive,inactive,inactive,inactive,inactive,inactive
CCC(N)Cc1c[nH]c2ccccc12 (centres undefined),inactive,inactive,inactive,inactive,inactive,inactive,inactive,inactive,inactive,inactive,inactive,inactive,inactive,inactive,inactive,–,inactive,inactive,inactive,inactive
CCC1(CC)C(=O)NC(=O)N(C)C1=O,inactive,inactive,inactive,inactive,inactive,inactive,inactive,inactive,inactive,inactive,–,inactive,inactive,inactive,inactive,inactive,inactive,inactive,inactive,inactive
NCC[C@H](O)C(=O)N[C@@H]1C[C@H](N)[C@@H](O[C@H]2O[C@H](CN)[C@@H](O)[C@H](O)[C@H]2N)[C@H](O[C@@H]2O[C@H](CO)[C@@H](O)[C@H]2O)[C@H]1O,inactive,inactive,inactive,inactive,inactive,inactive,inactive,inactive,inactive,inactive,inactive,inactive,inactive,inactive,inactive,inactive,inactive,inactive,inactive,inactive
CC1(C)[C@H](C=C(Cl)Cl)[C@H]1C(=O)OCc1c(F)c(F)cc(F)c1F,inactive,inactive,inactive,inactive,inactive,inactive,inactive,inactive,inactive,inactive,inactive,–,inactive,inactive,inactive,inactive,inactive,inactive,inactive,inactive
CNC(C)C(O)c1ccc(O)cc1 (centres undefined),inactive,inactive,inactive,inactive,inactive,inactive,inactive,inactive,inactive,inactive,inactive,inactive,inactive,inactive,inactive,inactive,inactive,inactive,inactive,inactive
NCC(O)c1cccc(O)c1 (centres undefined),inactive,inactive,inactive,inactive,inactive,inactive,inactive,inactive,inactive,inactive,inactive,inactive,inactive,inactive,inactive,inactive,inactive,inactive,inactive,inactive
C#CCN1CC(=O)N(COC(=O)C2C(C=C(C)C)C2(C)C)C1=O (centres undefined),inactive,inactive,inactive,inactive,inactive,inactive,inactive,inactive,inactive,inactive,inactive,inactive,inactive,inactive,inactive,inactive,inactive,inactive,inactive,inactive
CC(=O)Oc1ccc2c3c1O[C@H]1[C@@H](OC(C)=O)C=C[C@H]4[C@@H](C2)N(C)CC[C@@]341,inactive,inactive,inactive,inactive,inactive,inactive,inactive,inactive,inactive,inactive,inactive,inactive,inactive,inactive,inactive,inactive,inactive,inactive,inactive,inactive
CN[C@H]1C[C@@H](N)[C@H](O)[C@@H](O[C@@H]2O[C@H](CO)[C@H](O)[C@@H]3OC4(O[C@H]23)O[C@H](C(N)CO)[C@H](O)[C@H](O)[C@H]4O)[C@@H]1O (some centres undefined),inactive,inactive,inactive,inactive,inactive,inactive,inactive,inactive,inactive,inactive,inactive,inactive,11.9 µM (active),inactive,inactive,inactive,inactive,inactive,inactive,inactive
CN1c2ccccc2C(NCCCCCCC(=O)O)c2ccc(Cl)cc2S1(=O)=O (centres undefined),inactive,inactive,inactive,inactive,inactive,inactive,inactive,inactive,inactive,inactive,inactive,–,inactive,inactive,inactive,inactive,inactive,inactive,inactive,inactive
COC([CH2][Hg])CNC(=O)c1ccccc1OCC(=O)O (centres undefined),–,–,inactive,inactive,inactive,inactive,inactive,inactive,inactive,inactive,inactive,inactive,–,–,inactive,inactive,inactive,inactive,inactive,inactive
CCC1(c2ccccc2)C(=O)NC(=O)N(C(=O)c2ccccc2)C1=O (centres undefined),inactive,inactive,inactive,inactive,inactive,inactive,inactive,inactive,inactive,inactive,inactive,inactive,–,inactive,inactive,–,inactive,inactive,inactive,inactive
c1csc(C2(N3CCCCC3)CCCCC2)c1,inactive,inactive,inactive,inactive,inactive,inactive,inactive,inactive,inactive,inactive,inactive,inactive,inactive,inactive,inactive,inactive,inactive,inactive,inactive,inactive
Oc1cccc[c]1[Hg][Cl],inactive,4.22 µM (active),13.3 µM (active),inactive,inactive,inactive,inactive,inactive,inactive,5.35 µM (active),7.5 µM (active),0.841 µM (active),0.473 µM (active),–,21.3 µM (active),23.7 µM (active),3.76 µM (active),5.31 µM (active),16.8 µM (active),inactive
CCCCCc1cc(O)c2c(c1)OC(C)(C)[C@@H]1CCC(C)=C[C@@H]21,inactive,inactive,–,inactive,inactive,inactive,inactive,inactive,inactive,23.9 µM (active),inactive,13.3 µM (active),16.8 µM (active),–,inactive,inactive,–,inactive,inactive,inactive
